The record followed here is PubChem BioAssay AID1850 (Southern Research Specialized Biocontainment Screening …, 2009).

Among all 310,000 compounds or so, about 1,000 (0.32%) were called active. No rule for the calls is given here. Not all results are given here. Potency and affinity values are given separately.

This test is described as follows: Inhibition of PhoP regulon, Salmonella typhi GFP reporter cells, confirmation, 4 h (AID 1850).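 Also: 0% = induced wells with vehicle and 100% = uninduced wells.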 The conditions noted are these: Salmonella Typhi PhoP-promoter GFP reporter, fluorescence, at 50 µM, hits give high values.
In general, inhibition refers to the drop in the measured response relative to a control, in per cent. For `CC(Oc1ccccc1)C(=O)N=C1SC2CS(=O)(=O)CC2N1Cc1ccc(F)cc1` (configuration not stated), the inhibition was 2.75% (inactive).

Turning to `COc1cc(C(=O)OCC(=O)NCc2ccc(F)cc2)cc(NC(=O)c2cccs2)c1OC`, the inhibition was 12.9% (inactive). The value for `COCCN(Cc1cc2cc3c(cc2nc1Cl)OCO3)C(=O)c1ccc(C)cc1` was -6.89% (inactive). The value for `CCc1ccc(CN2C(=O)c3ccccc3C2C(=O)NCc2cccnc2)cc1` (configuration not stated) was -8.38% (inactive). Take `OCCNc1nc(Nc2cccc(O)c2)nc2ccccc12`: the inhibition is -3.51% (inactive). The value for `COc1ccc(OC)c(Nc2nc(NCCO)c3ccccc3n2)c1` was -0.87% (inactive); that for `CN1N=C(C(=O)Nc2ccc3c(c2)CCC3)CCC1=O` was -2.98% (inactive). As for `COc1cccc(COc2ncnc3sccc23)c1`, the figure is 3.57% (inactive).

Regarding `O=C(O)c1oc2ccccc2c1CN1CCN(c2ccccc2)CC1`, the inhibition is -0.62% (inactive). The value for `COc1ccc(OCC(=O)Nn2c(-c3cccc(OC)c3)nc3ccccc3c2=O)cc1` was -2.54% (inactive); that for `COCCCn1c(SCC(=O)NC2CCCC2)nnc1-c1cccs1` was 7.9% (inactive). Turning to `Nc1ccccc1C(=O)NNC(=O)C(=O)/C=C(\O)c1ccccc1`, the inhibition was 3.15% (inactive). The value for `COc1ccc(/C(O)=C/C(=O)C(=O)NNC(=O)c2ccccc2)cc1` was 12.4% (inactive); that for `COc1ccc(-c2nnc(OC)c3ccccc23)cc1` was -2.2% (inactive).

Regarding `O=C(O)C1=C[C@H](c2csc3ccccc23)C[C@H](OCc2ccc(CO)cc2)O1`, the inhibition was 17.9% (inactive). As for `NS(=O)(=O)c1ccc(CCNC(=O)C2CCCO2)cc1` (configuration not stated), the figure is -6.93% (inactive); as for `CC(C)N1C(=O)/C(=C\c2nc3ccccc3c(=O)n2-c2ccccc2)c2ccccc21`, -1.3% (inactive). As for `Cn1c(N)c(C(C[N+](=O)[O-])c2ccccc2Cl)c(=O)n(C)c1=O` (configuration not stated), the figure is 16% (inactive). The value for `COc1cc(C(C[N+](=O)[O-])c2c(N)n(C)c(=O)n(C)c2=O)ccc1O` (configuration not stated) was -9.41% (inactive); that for `Cc1c(CCC(=O)NCCCn2ccnc2)c(=O)oc2c(C)c3oc4c(c3cc12)CCCC4` was 2.2% (inactive). Regarding `Cc1ccccc1S(=O)(=O)Cc1ccc(C(=O)O)o1`, the inhibition is -5.44% (inactive). Turning to `Cn1c(NC2CCCCC2)cc(=O)n(C)c1=O`, the inhibition is -41.1% (inactive). Consider `Cc1cc(C)cc(Nc2cc(=O)n(C3CCCCC3)c(=O)[nH]2)c1`, for which the inhibition was 3.88% (inactive). For `O=C(O)c1ccccc1NCc1cccs1`, the inhibition is -6.17% (inactive). As for `O=C(NNc1c2ccccc2nc2ccccc12)c1ccccc1Cl`, the figure is 5.14% (inactive).

On to `Cc1cc(C(=O)Cn2nc(C(=O)O)c3ccccc3c2=O)c(C)n1CC(F)(F)F`, for which the inhibition is -16% (inactive). The value for `O=C(NNC(=O)C1CC=CCC1)c1cccc(Br)c1` (configuration not stated) was 5.92% (inactive). As for `CCOc1cc(CN2CCc3c([nH]c4ccccc34)C2)ccc1OC`, the figure is -1.33% (inactive); as for `CCCCCc1ccc(CC(=O)O)cc1`, 7.27% (inactive). Regarding `CCCCCCNC(=O)C(=O)NCCc1ccc(Cl)cc1`, the inhibition was -2.68% (inactive).

With `Cc1[nH]c2ccccc2c1C(=O)CN1C(=O)C(=O)N(Cc2ccco2)C1=O`, the inhibition is -2.82% (inactive). As for `CN(Cc1ccccc1)CC(O)COc1ccc(CNCc2cc3ccccc3s2)cc1` (configuration not stated), the figure is 5.91% (inactive); as for `CN(Cc1ccccc1)CC(O)COc1ccc(CNCc2cccnc2)cc1` (configuration not stated), 6.07% (inactive); as for `COc1ccc(OC(C)C(=O)NCc2cccnc2)cc1` (configuration not stated), -6.99% (inactive). Consider `O=C(Nc1cccc(Cl)c1)c1ccccc1`, for which the inhibition was -1.86% (inactive).

Consider `O=C(Nc1ccc(Cl)c(Cl)c1)c1ccccc1`, for which the inhibition was -28.6% (inactive). Regarding `COc1cc(C)ccc1N(CCCN1C(=O)c2cccc3cccc(c23)C1=O)C(=O)c1cccs1`, the inhibition was -7.11% (inactive). In the case of `O=C1c2ccccc2NC(c2ccccc2O)N1c1ccc(F)cc1` (configuration not stated), the inhibition is -11.4% (inactive).

As to `CC1(C)Cc2c(cnn2-c2cccc(F)c2)C(NC(=O)c2ccc(=O)[nH]n2)C1` (configuration not stated), the inhibition was 2.67% (inactive). Consider `O=C(CCN1C(=O)c2ccccc2C1=O)Nn1cnnc1`, for which the inhibition was -10.1% (inactive). The value for `CC(=O)c1ccc(NC(=O)C2CCCN2S(=O)(=O)c2ccc(F)cc2)cc1` (configuration not stated) was 0.38% (inactive). As for `O=S1(=O)CCOC[C@H](c2ccccc2)N1Cc1cccc(Cl)c1`, the figure is 9.33% (inactive); as for `C=CCc1cc(C)ccc1OCCCC(C(=O)OCC)C(=O)OCC`, -4.53% (inactive).

On to `CCCCOc1ccc(C)cc1CN(CCO)CCO`, for which the inhibition is -0.81% (inactive). As for `Cc1cc(NC(=O)c2cccs2)n(-c2ccccc2)n1`, the figure is -5.58% (inactive); as for `O=C(O)c1cn(-c2ccc(F)cc2)c(=O)c2ccccc12`, -6.8% (inactive). The value for `CCOC(=O)c1cn(-c2ccc([N+](=O)[O-])cc2)c2cc(Cl)c([N+](=O)[O-])cc2c1=O` was -25.3% (inactive). On to `CNC(=O)C(=O)NCC1OCCN1S(=O)(=O)c1ccc([N+](=O)[O-])cc1` (configuration not stated), for which the inhibition was 0.4% (inactive). As for `CC(=O)c1c(C)[nH]c(C(=O)COC(=O)c2ccc3c(=O)n4c(nc3c2)CCC4)c1C`, the figure is -1.34% (inactive). As for `CC(=O)c1ccc(NC(=O)c2ccc([N+](=O)[O-])o2)cc1`, the figure is 10.8% (inactive); as for `O=C(Nc1ccc(Cc2ccncc2)cc1)c1ccc(Br)o1`, 7.97% (inactive).

For the compound `Cc1ccc2nsnc2c1NC(=O)c1ccc([N+](=O)[O-])o1`, the inhibition is 1.72% (inactive). Turning to `Cc1cccc(NC(=O)c2ccc([N+](=O)[O-])o2)c1C`, the inhibition is -7.49% (inactive). For `O=C(Nc1c(Cl)ccc2nsnc12)c1ccco1`, the inhibition is -5.33% (inactive). As for `CCn1nnc(NC(=O)c2ccc(-c3ccccc3[N+](=O)[O-])o2)n1`, the figure is 11.3% (inactive); as for `CCn1nnc(NC(=O)c2ccc(Br)o2)n1`, 3.35% (inactive); as for `Cc1ccccc1NC(=O)c1ccc([N+](=O)[O-])o1`, 11.6% (inactive). The value for `Cc1c(C(=O)N2CCC(N3CCSCC3)CC2)oc2c(F)cccc12` was -3.19% (inactive); that for `Cc1cc(NC(=O)NCC(F)(F)F)no1` was -7.59% (inactive); that for `CCN(CC)C(=O)c1sc2nc(N3CCOCC3)c3c(c2c1N)CCCC3` was 3.42% (inactive). In the case of `O=C(Nc1ccccc1Cl)NC1(C(=O)NCc2ccncc2)CCCCC1`, the inhibition was 9.06% (inactive). `CC(C)Cn1c(SCc2nc3ccccc3c(=O)[nH]2)nc2ccccc2c1=O`: the inhibition was -7.91% (inactive).
